# Targets with a hit are over-represented here; the source holds about 7,900 in all. About 0.6% of all pairs of compound and target were hits. Values without a mark were called inactive.
# Experiments:
# Assay in all cases: log2 fold change, soluble protein after heating vs DMSO (PISA); higher = thermal stabilisation; K562 cells, 10 uM, 30 min; active = over 0.2 and 3.5 SD of the protein, either way, in both replicates (recomputed)
# [1] = compound: COC1=CC=C(C=C1)CN2C=CC3=C2C=C(C=C3)C(=O)NO
# How it was run: (§1)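 Values are thermal stability changes relative to control samples and are taken from duplicates. They are stated as log2 fold changes. Before quantification by TMTpro 16plex LC-MS/MS with equalised channel sums, K562 cells at 2×10^6 cells/mL were treated with 10 μM compound for 30 min, heated in aliquots for 3 min across 48°C-58°C, pooled, extracted in PBS with 0.5% NP-40 at 4°C, and centrifuged at 21,000xg for 90 min to give the soluble supernatant.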
# [2] = compound: CON(C)C(=O)N1N=C(c2cc(F)ccc2F)S[C@@]1(CCCN)c1ccccc1 [filanesib]
# How it was run: as §1
# [3] = compound: CO[C@H]1C[C@@H]2CC[C@@H](C)[C@@](O)(O2)C(=O)C(=O)N2CCCC[C@H]2C(=O)O[C@H]([C@H](C)C[C@@H]2CC[C@H](n3cnnn3)[C@H](OC)C2)CC(=O)[C@H](C)/C=C(\C)[C@@H](O)[C@@H](OC)C(=O)[C@H](C)C[C@H](C)/C=C/C=C/C=C/1C [zotarolimus]
# How it was run: as §1
# [4] = compound: COc1cc(C(=O)O)ccc1NC(=O)[C@@H]1N[C@@H](CC(C)(C)C)[C@](C#N)(c2ccc(Cl)cc2F)[C@H]1c1cccc(Cl)c1F [idasanutlin]
# How it was run: as §1
# [5] = compound: COc1cc(Nc2ncc3c(n2)-c2ccc(Cl)cc2C(c2c(F)cccc2OC)=NC3)ccc1C(=O)O [alisertib]
# How it was run: as §1
# [6] = compound: COc1cc2nc(-c3cc(F)ccc3O)nc(N[C@@H]3CNC[C@H]3C(C)(C)O)c2cc1OC
# How it was run: as §1
# [7] = compound: COc1cc2ncnc(Nc3ccc(F)c(Cl)c3)c2cc1OCCCN1CCOCC1 [gefitinib]
# How it was run: as §1
# [8] = compound: COc1cccc2cc(-c3nc([C@H]4CC[C@H](C(=O)O)CC4)n4ncnc(N)c34)[nH]c12
# How it was run: as §1
# [9] = compound: CS(=O)(=O)CCNCc1ccc(-c2ccc3ncnc(Nc4ccc(OCc5cccc(F)c5)c(Cl)c4)c3c2)o1 [lapatinib]
# How it was run: as §1
# [10] = compound: CS(=O)(=O)N1CCN(Cc2cc3nc(-c4cccc5[nH]ncc45)nc(N4CCOCC4)c3s2)CC1 [pictilisib]
# How it was run: as §1
# Chain of UniProt Q6EEV4 (Q6EEV4 whole entry, looked up): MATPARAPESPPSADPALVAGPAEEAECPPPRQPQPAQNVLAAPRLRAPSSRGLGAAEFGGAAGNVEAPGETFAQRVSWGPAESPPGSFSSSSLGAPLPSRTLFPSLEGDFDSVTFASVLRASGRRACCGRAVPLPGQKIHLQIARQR
# Chain of UniProt P43686 (P43686 whole entry, looked up): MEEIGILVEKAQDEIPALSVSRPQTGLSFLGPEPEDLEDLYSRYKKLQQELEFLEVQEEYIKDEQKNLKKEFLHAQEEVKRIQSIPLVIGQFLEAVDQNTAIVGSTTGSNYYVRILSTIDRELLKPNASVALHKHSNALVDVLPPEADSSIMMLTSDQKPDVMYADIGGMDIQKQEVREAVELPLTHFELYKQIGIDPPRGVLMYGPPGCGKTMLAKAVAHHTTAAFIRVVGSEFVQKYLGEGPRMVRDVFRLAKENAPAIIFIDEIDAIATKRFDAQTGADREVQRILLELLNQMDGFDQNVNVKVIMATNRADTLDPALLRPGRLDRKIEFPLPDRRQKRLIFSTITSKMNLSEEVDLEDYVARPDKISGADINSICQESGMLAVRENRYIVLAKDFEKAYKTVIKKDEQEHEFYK
# Chain of UniProt P06454 (P06454 whole entry, looked up): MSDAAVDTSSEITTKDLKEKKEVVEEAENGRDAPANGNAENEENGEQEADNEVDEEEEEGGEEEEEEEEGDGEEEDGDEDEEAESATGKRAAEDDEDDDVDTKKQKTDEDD
# Chain of UniProt Q9Y478 (Q9Y478 whole entry, looked up): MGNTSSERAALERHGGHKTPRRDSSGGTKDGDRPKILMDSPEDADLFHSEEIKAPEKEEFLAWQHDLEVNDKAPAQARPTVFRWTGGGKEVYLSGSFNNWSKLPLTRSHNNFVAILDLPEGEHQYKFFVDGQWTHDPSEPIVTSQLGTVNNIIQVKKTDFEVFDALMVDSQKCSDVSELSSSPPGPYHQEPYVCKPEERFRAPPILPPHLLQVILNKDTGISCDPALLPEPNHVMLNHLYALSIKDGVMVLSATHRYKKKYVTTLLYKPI
# Chain of UniProt Q8WUK0 (Q8WUK0 whole entry, looked up): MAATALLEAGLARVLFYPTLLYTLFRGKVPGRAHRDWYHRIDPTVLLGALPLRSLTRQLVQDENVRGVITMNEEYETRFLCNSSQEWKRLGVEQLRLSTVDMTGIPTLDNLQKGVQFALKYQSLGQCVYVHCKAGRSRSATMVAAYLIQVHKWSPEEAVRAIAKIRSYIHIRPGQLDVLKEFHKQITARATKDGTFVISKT
# Chain of UniProt Q2TAL8 (Q2TAL8 whole entry, looked up): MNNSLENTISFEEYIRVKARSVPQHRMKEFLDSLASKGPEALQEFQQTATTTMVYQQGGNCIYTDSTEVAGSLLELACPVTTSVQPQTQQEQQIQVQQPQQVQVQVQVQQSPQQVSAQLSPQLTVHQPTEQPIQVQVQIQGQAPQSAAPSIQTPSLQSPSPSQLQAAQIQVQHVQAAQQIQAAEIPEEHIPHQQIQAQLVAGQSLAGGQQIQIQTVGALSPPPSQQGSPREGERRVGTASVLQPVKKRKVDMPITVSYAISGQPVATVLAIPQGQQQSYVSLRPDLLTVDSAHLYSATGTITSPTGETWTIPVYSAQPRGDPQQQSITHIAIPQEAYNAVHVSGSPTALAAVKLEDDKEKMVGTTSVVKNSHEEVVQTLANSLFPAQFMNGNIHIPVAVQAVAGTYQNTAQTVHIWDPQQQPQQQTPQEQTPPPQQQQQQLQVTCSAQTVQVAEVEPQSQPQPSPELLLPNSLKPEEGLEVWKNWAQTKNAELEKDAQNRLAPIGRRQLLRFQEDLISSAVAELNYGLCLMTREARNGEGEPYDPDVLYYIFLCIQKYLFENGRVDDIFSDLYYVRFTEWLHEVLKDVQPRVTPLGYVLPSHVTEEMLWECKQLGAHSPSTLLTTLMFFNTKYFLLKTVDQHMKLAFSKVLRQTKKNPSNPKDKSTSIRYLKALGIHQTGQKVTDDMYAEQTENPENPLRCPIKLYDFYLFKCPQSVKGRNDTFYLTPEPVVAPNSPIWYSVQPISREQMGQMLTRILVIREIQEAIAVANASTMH
# Chain of UniProt P17980 (P17980 whole entry, looked up): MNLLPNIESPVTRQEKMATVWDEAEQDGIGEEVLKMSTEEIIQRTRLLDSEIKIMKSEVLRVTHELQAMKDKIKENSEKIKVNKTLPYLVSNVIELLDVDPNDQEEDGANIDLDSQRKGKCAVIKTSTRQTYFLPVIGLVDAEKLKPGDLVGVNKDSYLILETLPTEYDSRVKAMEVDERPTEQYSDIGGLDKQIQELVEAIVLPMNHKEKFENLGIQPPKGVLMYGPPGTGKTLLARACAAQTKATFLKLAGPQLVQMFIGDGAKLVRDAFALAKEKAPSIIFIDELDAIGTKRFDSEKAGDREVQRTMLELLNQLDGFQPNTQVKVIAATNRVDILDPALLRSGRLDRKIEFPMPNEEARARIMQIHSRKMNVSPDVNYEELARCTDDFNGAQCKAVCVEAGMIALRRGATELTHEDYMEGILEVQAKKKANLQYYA
# Chain of UniProt Q9H307 (Q9H307 whole entry, looked up): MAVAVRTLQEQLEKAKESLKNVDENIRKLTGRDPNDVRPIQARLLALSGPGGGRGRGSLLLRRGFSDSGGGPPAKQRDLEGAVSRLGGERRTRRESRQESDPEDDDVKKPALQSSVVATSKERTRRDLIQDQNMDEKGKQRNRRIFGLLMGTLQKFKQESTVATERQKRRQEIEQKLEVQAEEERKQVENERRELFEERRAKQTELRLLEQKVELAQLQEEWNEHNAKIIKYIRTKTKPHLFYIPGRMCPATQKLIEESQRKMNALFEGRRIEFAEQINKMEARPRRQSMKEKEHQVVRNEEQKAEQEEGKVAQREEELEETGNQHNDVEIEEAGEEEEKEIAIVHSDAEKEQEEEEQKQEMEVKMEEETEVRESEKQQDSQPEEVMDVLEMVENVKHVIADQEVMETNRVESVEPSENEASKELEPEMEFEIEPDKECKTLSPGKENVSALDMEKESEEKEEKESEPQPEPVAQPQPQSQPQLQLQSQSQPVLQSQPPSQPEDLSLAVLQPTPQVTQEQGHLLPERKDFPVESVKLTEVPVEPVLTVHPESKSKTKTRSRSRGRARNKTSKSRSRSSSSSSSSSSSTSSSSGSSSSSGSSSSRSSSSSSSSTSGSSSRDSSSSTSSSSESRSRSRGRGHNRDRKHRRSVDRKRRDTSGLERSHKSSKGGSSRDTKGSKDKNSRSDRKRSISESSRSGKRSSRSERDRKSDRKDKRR
# Chain of UniProt Q99541 (Q99541 whole entry, looked up): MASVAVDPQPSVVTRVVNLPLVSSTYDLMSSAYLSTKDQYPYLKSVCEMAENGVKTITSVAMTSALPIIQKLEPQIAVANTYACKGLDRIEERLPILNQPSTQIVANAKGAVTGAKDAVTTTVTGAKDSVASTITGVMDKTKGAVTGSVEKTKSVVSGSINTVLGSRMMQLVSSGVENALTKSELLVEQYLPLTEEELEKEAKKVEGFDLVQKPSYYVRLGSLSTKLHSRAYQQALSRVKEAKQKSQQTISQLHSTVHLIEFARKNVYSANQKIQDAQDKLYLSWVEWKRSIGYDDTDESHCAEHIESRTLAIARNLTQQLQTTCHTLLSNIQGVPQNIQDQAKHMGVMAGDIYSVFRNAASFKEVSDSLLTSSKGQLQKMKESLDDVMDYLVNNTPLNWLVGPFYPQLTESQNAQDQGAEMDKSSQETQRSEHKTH
# Chain of UniProt Q13523 (Q13523 whole entry, looked up): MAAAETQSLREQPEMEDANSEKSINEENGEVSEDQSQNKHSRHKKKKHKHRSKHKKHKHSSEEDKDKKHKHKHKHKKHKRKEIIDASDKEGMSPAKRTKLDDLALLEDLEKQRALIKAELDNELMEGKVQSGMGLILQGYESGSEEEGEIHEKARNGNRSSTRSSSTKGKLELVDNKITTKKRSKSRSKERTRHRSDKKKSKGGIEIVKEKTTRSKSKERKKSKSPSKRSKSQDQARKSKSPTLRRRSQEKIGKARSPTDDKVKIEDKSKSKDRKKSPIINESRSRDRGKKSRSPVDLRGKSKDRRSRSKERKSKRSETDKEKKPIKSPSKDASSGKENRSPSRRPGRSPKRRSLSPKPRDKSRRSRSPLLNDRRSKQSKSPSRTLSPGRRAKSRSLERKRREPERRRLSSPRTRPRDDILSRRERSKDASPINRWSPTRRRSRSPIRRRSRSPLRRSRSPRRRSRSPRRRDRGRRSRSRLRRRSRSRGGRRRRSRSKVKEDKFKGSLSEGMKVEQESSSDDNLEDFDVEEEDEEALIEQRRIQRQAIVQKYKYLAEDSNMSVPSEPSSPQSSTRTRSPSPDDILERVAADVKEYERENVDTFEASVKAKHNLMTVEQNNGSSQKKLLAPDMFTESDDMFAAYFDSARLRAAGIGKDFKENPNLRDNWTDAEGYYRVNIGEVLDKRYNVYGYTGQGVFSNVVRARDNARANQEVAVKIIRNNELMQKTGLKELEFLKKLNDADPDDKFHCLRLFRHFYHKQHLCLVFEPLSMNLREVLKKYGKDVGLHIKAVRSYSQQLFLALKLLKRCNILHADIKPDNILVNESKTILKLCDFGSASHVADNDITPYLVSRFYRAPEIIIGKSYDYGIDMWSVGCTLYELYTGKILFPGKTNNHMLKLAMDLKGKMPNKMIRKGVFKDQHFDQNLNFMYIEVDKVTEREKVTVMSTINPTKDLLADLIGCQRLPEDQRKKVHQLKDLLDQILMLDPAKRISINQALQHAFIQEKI
# Chain of UniProt P10644 (P10644 whole entry, looked up): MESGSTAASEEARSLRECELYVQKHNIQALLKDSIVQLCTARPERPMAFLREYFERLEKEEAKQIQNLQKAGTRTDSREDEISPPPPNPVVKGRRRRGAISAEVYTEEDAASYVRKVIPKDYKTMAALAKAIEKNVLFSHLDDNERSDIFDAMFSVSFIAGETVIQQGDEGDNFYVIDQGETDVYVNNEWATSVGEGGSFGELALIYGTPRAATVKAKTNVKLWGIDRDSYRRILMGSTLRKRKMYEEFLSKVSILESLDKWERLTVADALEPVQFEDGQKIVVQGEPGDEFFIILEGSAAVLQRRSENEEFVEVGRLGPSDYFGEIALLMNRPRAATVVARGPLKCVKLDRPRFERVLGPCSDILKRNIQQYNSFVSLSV
Target,log2 fold change [1],log2 fold change [2],log2 fold change [3],log2 fold change [4],log2 fold change [5],log2 fold change [6],log2 fold change [7],log2 fold change [8],log2 fold change [9],log2 fold change [10]
PTMA (UniProt P06454),0.118,-0.093,-0.054,-0.045,-0.596 (active),-0.049,0.029,0.043,-0.016,0.001
PNN (UniProt Q9H307),-0.004,0.083,-0.047,0.125,-0.017,-0.14,0.031,0.056,-0.037,-0.015
PRPF4B (UniProt Q13523),-0.024,0.253,0.187,0.164,-0.047,-0.1,-0.023,0.003,0.19,0.097
PSMC4 (UniProt P43686),-0.052,0.066,0.008,0.017,-0.049,-0.007,-0.052,-0.022,0.033,-0.099
PITRM1 isoform 2 (UniProt Q5JRX3),-0.097,-0.229 (active),0.124,-0.047,-0.009,-0.026,0.137,0.035,-0.04,-0.032
PKN1 isoform 2 (UniProt Q16512),0.001,0.019,0.046,-0.05,-0.021,-0.217,0.001,-0.044,-0.009,-0.007
PI4K2A (UniProt Q9BTU6),0.012,-0.066,-0.037,-0.044,-0.006,-0.015,-0.027,0.005,0,0.049
PPP4R3B (UniProt Q5MIZ7),-0.01,-0.004,0.014,-0.039,0.048,0,-0.034,-0.034,0.047,0.076
QRSL1 (UniProt Q9H0R6),-0.01,-0.087,-0.028,-0.128,0.022,-0.005,-0.007,0.017,0.003,0.06
PDPK1 (UniProt O15530),-0.015,-0.097,0.04,-0.048,-0.017,0.011,-0.028,0.01,-0.058,-0.179
PPP1CA (UniProt P62136),0.263 (active),0.012,-0.032,0.016,0.024,0.015,0.032,0.023,0.001,0.013
PRKAR1B (UniProt P31321),0.1,0.034,0.011,-0.099,0.02,0.027,0.051,-0.162,0.004,0.199
PCGF2 (UniProt P35227),-0.039,0.055,0.03,-0.008,0.036,0.11,0.021,0.018,-0.058,-0.02
PHKA2 (UniProt P46019),-0.17,-0.055,0.022,-0.104,-0.067,0.064,-0.006,0.025,-0.037,0.078
PSMC3 (UniProt P17980),-0.035,0.043,0.001,0.045,-0.056,-0.015,-0.045,-0.038,0.047,0.013
PSME4 (UniProt Q14997),-0.023,-0.091,0.005,-0.123,-0.045,-0.03,-0.071,0.037,0.044,-0.045

Target,log2 fold change [1],log2 fold change [2],log2 fold change [3],log2 fold change [4],log2 fold change [5],log2 fold change [6],log2 fold change [7],log2 fold change [8],log2 fold change [9],log2 fold change [10]
PRPF3 (UniProt O43395),0.18,-0.038,-0.048,-0.029,0.031,-0.07,0.06,0.072,-0.02,-0.022
PSMD7 (UniProt P51665),-0.059,0.054,-0.014,0.01,-0.032,-0.027,-0.049,-0.022,0.089,-0.078
PRKACB isoform 2 (UniProt P22694),-0.045,-0.098,0.021,-0.01,-0.037,0.124,0.015,0.03,-0.018,-0.018
PTP4A2 (UniProt Q12974),0.078,-0.062,-0.022,-0.079,-0.055,0.033,-0.007,-0.11,-0.078,
POLR2M (UniProt Q6EEV4),-0.046,0.076,0.034,0.046,-0.144,-0.063,0.076,-0.033,-0.084,
PRKAB1 (UniProt Q9Y478),0.024,-0.022,0.07,-0.223,-0.105,-0.034,-0.024,0.05,-0.049,-0.063
QRICH1 (UniProt Q2TAL8),0.015,0.004,-0.022,-0.072,0.071,0.08,0.137,0.032,0.011,
PPT1 (UniProt P50897),0.021,-0.241 (active),-0.043,0.005,-0.041,-0.041,-0.03,0.074,-0.038,0.052
PSMD8 (UniProt K7ERW6),-0.188,,,,,,,,,
PTPMT1 (UniProt Q8WUK0),-0.084,-0.26,-0.027,-0.002,0.006,-0.327 (active),-0.021,0.034,-0.064,0.02
PRKAR1A (UniProt P10644),0.079,0.042,0.046,-0.045,-0.075,0.131,0.046,-0.132,0,0.206
PDIK1L (UniProt Q8N165),-0.014,0.112,-0.059,0.001,0.099,-0.127,0.012,0.092,0.086,
PSMD9 (UniProt O00233),-0.028,-0.053,-0.021,0.005,-0.074,0.056,-0.013,-0.005,-0.021,-0.261 (active)
POLR2C (UniProt P19387),-0.04,0.034,-0.012,-0.074,0.013,-0.022,-0.045,0.086,0.099,
PLIN2 (UniProt Q99541),-0.014,-0.44 (active),-0.041,-0.107,0.058,-0.891 (active),0.003,0.028,-0.093,0.023
